Screening data (PubChem)
Cruzain inh noDet – inhibitors of Trypanosoma cruzi cruzain without detergent; 200,000 tested, 2.3% active; purified cruzain, Z-FR-AMC fluorescence, no detergent; Potency, µM, most hits filed as inhibitors; also: nearly all actives have a fitted effect of over 40% in size
Target sequence (P25779 123-467 limits assumed): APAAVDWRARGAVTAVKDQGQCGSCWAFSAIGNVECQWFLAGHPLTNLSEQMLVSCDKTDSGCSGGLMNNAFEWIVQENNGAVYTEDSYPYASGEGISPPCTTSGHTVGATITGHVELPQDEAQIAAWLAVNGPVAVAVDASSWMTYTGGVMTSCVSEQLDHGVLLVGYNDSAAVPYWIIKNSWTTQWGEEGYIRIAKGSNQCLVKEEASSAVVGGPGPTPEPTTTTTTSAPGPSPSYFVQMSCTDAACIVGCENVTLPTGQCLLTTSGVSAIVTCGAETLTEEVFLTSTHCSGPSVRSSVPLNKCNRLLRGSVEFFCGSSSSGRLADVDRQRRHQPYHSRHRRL
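Purified cruzain at 1.5 nM, pre-incubated 15 min with compound at room temperature in 100 mM sodium acetate pH 5.5, 5 mM DTT, 0.00005% Triton X-100. Reaction started with 2 uM Z-FR-AMC; AMC fluorescence increase over 60 s gives rate.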
Cruzain Triton – inhibitors of Trypanosoma cruzi cruzain with detergent; P25779; purified cruzain, Z-FR-AMC fluorescence, 0.01% Triton; Potency, µM, usual class: inhibitors; 200,000 tested, 0.43% active; also: nearly all actives have a fitted effect of over 40% in size
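15 min RT preincubation of 1.5 nM cruzain with compound, then 2 uM Z-FR-AMC added; kinetic AMC fluorescence, 60 s delta. Triton X-100 0.01%, pH 5.5.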
Of the large screens only hits and unclear results are named; the others gave an inactive call. Rows were chosen to be rich in hits. Some 2.4% of all compounds tested hit in one or more screens of this group. Calls follow the shape of the dose curve; as a rule, active = well fitted curve in the direction sought with a large enough effect; inconclusive = small, poorly fitted or top-dose-only effect, or another doubt; inactive = no such curve, though single readings can be large; an effect the other way counts as inactive or inconclusive.

COc1cc(/C=N/Nc2cccc(C)c2)ccc1OC(=O)c1ccco1	Cruzain inh noDet 16µM
Cc1c(C(=O)NCc2ccc3c(c2)OCO3)oc2ccc(S(=O)(=O)N3CCCC3)cc12	Cruzain inh noDet 16µM
COc1ccc(C2C=C(c3ccc(F)cc3)Nc3nc(-c4ccc(Cl)cc4)nn32)cc1 (stereo not drawn)	none
Cn1cccc1CC(=O)NNC(=S)Nc1ccc(Cl)cc1Cl	none
N#C/C(=C\C1=C(N2CCOCC2)C(=C\c2ccc(Cl)cc2)/CC1)C(=O)Nc1ccccc1F	Cruzain inh noDet 10µM
O=C(Nc1nc(-c2ccccc2)cs1)c1cccs1	none
CCOc1ccc(NC(=O)Cn2nc3c(cc2=O)CC(C)CC3)cc1 (stereo not drawn)	none
COc1cccc(NC(=O)Cn2c(=O)n(CCc3ccc(OC)c(OC)c3)c(=O)c3ccccc32)c1	none
COc1cccc(CNC(=O)c2cc(S(=O)(=O)N3CCCCC3)cn2C)c1	none
O=C(CSc1nnc(-c2cccs2)o1)c1cccs1	none
O=C(c1cc2sccc2n1Cc1ccccc1)N1CCN(c2nc3ccccc3s2)CC1	Cruzain inh noDet 7.9µM
COc1ccc(Nc2nc(C)nc(N)c2S(=O)(=O)c2ccccc2)cc1	none
CCOc1ccc(NC(=O)c2ccc3nc(C(C)C)oc3c2)cc1	none
O=C(COC(=O)CNC(=O)C1CCCCC1)Nc1ccc(Cl)cn1	Cruzain inh noDet 6.31µM, Cruzain Triton 6.31µM
Cc1cc(C(=O)CSc2nnc(-c3ccco3)o2)c(C)n1-c1ccc2c(c1)OCCO2	Cruzain inh noDet 10µM
O=C(c1cn(-c2ccccc2)nc1-c1ccccc1)n1nnc2ccccc21	Cruzain inh noDet inconclusive
CCC(=O)Nc1nnc(SCC(=O)N2c3ccccc3CC2C)s1 (stereo not drawn)	Cruzain inh noDet 13µM, Cruzain Triton 3.5µM
Cc1cc(C)cc(OCC(=O)N(Cc2ccco2)Cc2ccccc2Cl)c1	Cruzain inh noDet inconclusive
OC(CNCC1CCCO1)Cn1c2ccc(Cl)cc2c2cc(Cl)ccc21 (stereo not drawn)	Cruzain inh noDet inconclusive
CC(C)(C)C(=O)Nc1nc2c(s1)COc1ccccc1-2	none
c1ccc(-c2nccc(-c3ccc(-n4cnc5ccccc54)cc3)n2)cc1	Cruzain inh noDet 15.8µM
Cc1cc(C)cc(-n2ccnc(NCCc3ccccc3)c2=O)c1	none
O=C(Nc1nc(-c2ccccc2)c(-c2ccccc2)s1)c1ccc(S(=O)(=O)N2CCCCC2)cc1	Cruzain inh noDet 3.98µM
O=C(NC1CCCCC1)C(c1ccccc1)N(C(=O)Cc1ccsc1)c1ccccc1 (stereo not drawn)	Cruzain inh noDet 16µM
N#Cc1ccc(-c2ccc(Cl)cc2)nc1SCC(=O)c1cccc(Cl)c1	Cruzain inh noDet 10µM
COC(=O)c1cc2oc3ccccc3c2n1CC(=O)Nc1cccc(SC)c1	Cruzain inh noDet inconclusive
C=CCn1c(=O)c2ccc(C(=O)NCc3ccccc3)cc2n(Cc2ccc(Cl)cc2)c1=O	none
Cc1ccc(NC(=O)c2oc3ccc(S(=O)(=O)N4CCCCC4)cc3c2C)cc1C	none
CCc1nc2cccnc2n1-c1ccc(CC(=O)Nc2ccccc2Cl)cc1	Cruzain Triton 13µM
CCCCN(CC)CCCNC(=O)Cn1nc(CC)n2c(cc3sccc32)c1=O	none
Cc1c(-c2ccc(Cl)cc2)c(=O)oc2c(CN3CCOCC3)c(O)ccc12	none
Cc1ccc(OCCSc2nc3ccc(NC(=O)c4cccs4)cc3s2)cc1	none
COC(=O)c1ccc2c(=O)[nH]c(CN3c4ccccc4CC3C)nc2c1 (stereo not drawn)	Cruzain inh noDet inconclusive
O=C1OC(c2ccco2)=N/C1=C\c1ccc(-c2cccc(C(F)(F)F)c2)o1	Cruzain inh noDet 13µM
CCn1cc(C(=O)NCc2ccccc2Cl)c(=O)c2cc(S(=O)(=O)N3CCCCC3)ccc21	none
Cc1cccc(C(=O)Nc2sc3c(c2C(=O)NCc2ccco2)CCCC3)c1	none
CC(=O)N[C@@H](c1ccccc1)[C@]1(C)C[C@H]1[C@@H](C)C(=O)Nc1ccc2ccccc2c1	Cruzain inh noDet inconclusive
O=S(=O)(c1ccc(N2CCC(c3ccc(Cl)cc3)=N2)cc1)N(CCO)CCO	Cruzain inh noDet inconclusive
Cc1ccccc1CNC(=O)CN1CCSc2ccccc21	none
CC1CCN(c2ccc(/C=N\Nc3nncn3N)cc2[N+](=O)[O-])CC1	Cruzain inh noDet 25.1µM
COCCN1Cc2c(sc(C)c2C)N(C(=O)c2ccccc2)C1	none
COc1ccccc1-c1cc(C(=O)Nc2cc(Cl)ccc2O)no1	none
Cc1cc(C)nc(NC(=NCCc2c[nH]c3ccccc23)NC(=O)Nc2cccc([N+](=O)[O-])c2)n1	Cruzain inh noDet 10µM
Cc1ccc(C)c(NC(=O)c2cc(S(=O)(=O)N3CCN(c4cccc(Cl)c4)CC3)ccc2F)c1	Cruzain inh noDet 7.94µM
